Data on 40 compounds can be found in the supplement of paper PMC9942566.

± gives the standard deviation of the averaged measurements.

This assay concerns Serratia marcescens K904 PosmB-luxCDABE reporter (pMQ747). Briefly: PosmB-lux reporter fold induction (RLU/OD600 relative to no-compound control), highest over Biolog concentrations; higher = stronger Rcs reporter activation. To be noted: wild type K904; 4 h. On the procedure:
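Serratia marcescens K904 (wild type) or its isogenic ΔrcsB mutant, carrying the Rcs-dependent PosmB-luxCDABE reporter plasmid pMQ747, was grown in LB at OD600 0.1 in Biolog Phenotype MicroArray plates PM11-20 for 4 h at 30-32°C. Each compound is present at 3-4 proprietary concentrations (not stated); per the Fig. S1 legend the value given is the highest fold over those wells. Three independent trials.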
Turning to `CN[C@@H]1[C@H](O)[C@H](NC)[C@H]2O[C@@]3(O)C(=O)C[C@@H](C)O[C@H]3O[C@@H]2[C@H]1O` [Spectinomycin] (Biolog plate: PM12, well positions: G1-4), the “PosmB-lux reporter fold induction” value was determined as 1.57 ± 0.26. In the case of `CC[C@H]1OC(=O)[C@H](C)[C@@H](O[C@H]2C[C@@](C)(OC)[C@@H](O)[C@H](C)O2)[C@H](C)[C@@H](O[C@@H]2O[C@H](C)C[C@H](N(C)C)[C@H]2O)[C@](C)(O)C[C@@H](C)C(=O)[C@H](C)[C@@H](O)[C@]1(C)O` [Erythromycin] (Biolog plate: PM11, well positions: F5-8), the “PosmB-lux reporter fold induction” value amounted to 1.38 ± 0.32. In the case of `CC(=O)OCC1=C(C(=O)O)N2C(=O)[C@@H](NC(=O)Cc3cccs3)[C@H]2SC1` [Cephalothin] (Biolog plate: PM11, well positions: H1-4) it was 1.36 ± 0.043; in that of `[Na+].[Na+].[O]=[W](=[O])([O-])[O-]` [sodium tungstate] (Biolog plate: PM17, well positions: E9-12), 1.69 ± 0.46; in that of `O.O=S(=O)([O-])[O-].O=S(=O)([O-])[O-].O=S(=O)([O-])[O-].[Al+3].[Al+3]` [aluminum sulfate] (Biolog plate: PM16, well positions: F9-12), 1.33 ± 0.3. In the case of `CO[C@H]1/C=C/O[C@@]2(C)Oc3c(C)c(O)c4c(O)c(cc(O)c4c3C2=O)NC(=O)/C(C)=C\C=C\[C@H](C)[C@H](O)[C@@H](C)[C@@H](O)[C@@H](C)[C@H](OC(C)=O)[C@@H]1C` [rifamycin SV] (Biolog plate: PM16, well positions: E9-12), the “PosmB-lux reporter fold induction” value amounted to 4.24 ± 0.58. As for `CC(Oc1ccccc1)C(=O)N[C@@H]1C(=O)N2[C@@H]1SC(C)(C)[C@@H]2C(=O)O` (stereo not given in full) [phenethicillin] (Biolog plate: PM19, well positions: F1-4), the “PosmB-lux reporter fold induction” value stood at 86 ± 19. In the case of `Nc1ccc(S(N)(=O)=O)cc1` [sulfanilamide] (Biolog plate: PM16, well positions: B5-8) it was 0.986 ± 0.29; in that of `CCn1cc(C(=O)O)c(=O)c2cnc(N3CCNCC3)nc21` [pipemidic acid] (Biolog plate: PM18, well positions: B5-8), 1.46 ± 0.24; in that of `CCS(=O)(=O)CCn1c([N+](=O)[O-])cnc1C` [tinidazole] (Biolog plate: PM18, well positions: F5-8), 1.53 ± 0.081. Consider `CN(C)CCCN1c2ccccc2Sc2ccc(Cl)cc21` [chlorpromazine] (Biolog plate: PM17, well positions: D9-12), for which the “PosmB-lux reporter fold induction” value was 2 ± 0.77. Take `CN1CCN(CCCN2c3ccccc3Sc3ccc(C(F)(F)F)cc32)CC1` [Trifluoperazine] (Biolog plate: PM13, well positions: G9-12): the “PosmB-lux reporter fold induction” value stood at 1.34 ± 0.17.

As to `Cc1cc(NS(=O)(=O)c2ccc(N)cc2)no1` [Sulfa-methoxazole] (Biolog plate: PM12, well positions: G5-8), the “PosmB-lux reporter fold induction” value came to 2.26 ± 0.52. Turning to `CO/N=C(\C(=O)N[C@@H]1C(=O)N2C(C(=O)O)=C(COC(C)=O)CS[C@H]12)c1csc(N)n1` [cefotaxime] (Biolog plate: PM16, well positions: A2-4), the “PosmB-lux reporter fold induction” value was determined as 0.992 ± 0.32. Regarding `CC1(C)S[C@@H]2[C@H](NC(=O)C(C(=O)O)c3ccccc3)C(=O)N2[C@H]1C(=O)O` (stereo not given in full) [Carbenicillin] (Biolog plate: PM14, well positions: G5-8), the “PosmB-lux reporter fold induction” value came to 42 ± 28. Take `CCn1nc(C(=O)O)c(=O)c2cc3c(cc21)OCO3` [cinoxacin] (Biolog plate: PM16, well positions: D9-12): the “PosmB-lux reporter fold induction” value was 2.46 ± 0.85. For the compound `CC1=CC(=O)c2ccccc2C1=O` [Menadione] (Biolog plate: PM15, well positions: G9-12), the “PosmB-lux reporter fold induction” value amounted to 3.74 ± 0.73. In the case of `CN(C)c1ccc(O)c2c1C[C@H]1C[C@H]3[C@H](N(C)C)C(O)=C(C(N)=O)C(=O)[C@@]3(O)C(O)=C1C2=O` [Minocycline] (Biolog plate: PM11, well positions: C9-12), the “PosmB-lux reporter fold induction” value was determined as 2.54 ± 0.15. For `C[C@H]1O[C@@H](n2cc(F)c(=O)[nH]c2=O)[C@H](O)[C@@H]1O` [5-fluoro-5'-deoxyuridine] (Biolog plate: PM18, well positions: H1-4), the “PosmB-lux reporter fold induction” value came out at 1.12 ± 0.19. Take `CCC(C)CCCC(=O)N[C@@H](CCN)C(=O)N[C@H](C(=O)N[C@@H](CCN)C(=O)N[C@H]1CCNC(=O)[C@H]([C@@H](C)O)NC(=O)[C@H](CCN)NC(=O)[C@H](CCN)NC(=O)[C@H](CC(C)C)NC(=O)[C@@H](CC(C)C)NC(=O)[C@H](CCN)NC1=O)[C@@H](C)O` (stereo not given in full) [Colistin] (Biolog plate: PM11, well positions: C5-8): the “PosmB-lux reporter fold induction” value came out at 2.54 ± 0.89. Next, `CCCCC(CC)CNC(=N)NC(=N)NCCCCCCNC(=N)NC(=N)NCC(CC)CCCC` (stereo not given) [Alexidine] (Biolog plate: PM15, well positions: E1-4): 2.48 ± 0.99; `CCCCCCCCCCCC[N+](C)(C)CCCS(=O)(=O)[O-]` [lauryl sulfobetaine] (Biolog plate: PM19, well positions: G1-4): 2.95 ± 1.1; `O=C(N[C@H](CO)[C@H](O)c1ccc([N+](=O)[O-])cc1)C(Cl)Cl` [Chloramphenicol] (Biolog plate: PM11, well positions: F1-4): 1.4 ± 0.62. For `Oc1c(I)cc(Cl)c2cccnc12` [5-chloro-7-iodo-8-hydroxy-quinoline] (Biolog plate: PM16, well positions: A9-12), the “PosmB-lux reporter fold induction” value was found to be 1.27 ± 0.55. With `NC(=O)N/N=C/c1ccc([N+](=O)[O-])o1` [5-Nitro-2-furaldehyde semicarbazone] (Biolog plate: PM15, well positions: E5-8), the “PosmB-lux reporter fold induction” value is 1.67 ± 0.76.

On to `Cc1onc(-c2ccccc2Cl)c1C(=O)N[C@@H]1C(=O)N2[C@@H]1SC(C)(C)[C@@H]2C(=O)O` [Cloxacillin] (Biolog plate: PM11, well positions: B5-8), for which the “PosmB-lux reporter fold induction” value turned out to be 2.22 ± 0.62. `CC(C(=O)O)c1cccc(C(=O)c2ccccc2)c1` (stereo not given) [ketoprofen (an NSAID)] (Biolog plate: PM18, well positions: A2-4): the “PosmB-lux reporter fold induction” value came out at 1.95 ± 0.79. Regarding `NC[C@@H]1O[C@H](O[C@H]2[C@@H](O)[C@H](O[C@@H]3[C@@H](O)[C@H](N)C[C@H](N)[C@H]3O[C@H]3O[C@H](CO)[C@@H](O)[C@H](O)[C@H]3N)O[C@@H]2CO)[C@H](N)[C@@H](O)[C@@H]1O` [Paromomycin] (Biolog plate: PM12, well positions: C1-4), the “PosmB-lux reporter fold induction” value turned out to be 1.63 ± 0.1. With `CC(C)(C)CC(C)(C)c1ccc(OCCOCC[N+](C)(C)Cc2ccccc2)cc1` [Benzethonium chloride] (Biolog plate: PM12, well positions: E9-12), the “PosmB-lux reporter fold induction” value was 2.27 ± 0.38. As to `Nc1ccc(S(=O)(=O)Nc2ccc(Cl)nn2)cc1` [sulfachloro-pyridazine] (Biolog plate: PM17, well positions: C5-8), the “PosmB-lux reporter fold induction” value worked out at 1.46 ± 0.31.

Take `c1ccc(-c2ccccn2)nc1` [2,2'-Dipyridyl] (Biolog plate: PM13, well positions: B5-8): the “PosmB-lux reporter fold induction” value was found to be 1.97 ± 0.26. In the case of `O=[N+]([O-])c1ccc(-[n+]2nc(-c3ccccc3)nn2-c2ccc(I)cc2)cc1` [iodonitro tetrazolium violet] (Biolog plate: PM19, well positions: D5-8), the “PosmB-lux reporter fold induction” value amounted to 0.511 ± 0.27. `CC1(C)S[C@@H]2[C@H](NC(=O)[C@H](N)c3ccc(O)cc3)C(=O)N2[C@H]1C(=O)O` [Amoxicillin] (Biolog plate: PM11, well positions: B1-4): the “PosmB-lux reporter fold induction” value is 2.48 ± 0.35. Next, `CC(C)NCC(O)COc1cccc2ccccc12` (racemic) [D,L-propranolol] (Biolog plate: PM20, well positions: B5-8): 5.54 ± 2.8; `O=C1C=C(O)C(=O)c2ccccc21` [lawsone] (Biolog plate: PM19, well positions: E9-12): 1.63 ± 0.34; `Cc1ccccc1C(OCCN(C)C)c1ccccc1` (stereo not given) [orphenadrine] (Biolog plate: PM20, well positions: B1-4): 2.77 ± 1.3. On to `CN[C@@H]1[C@H](O[C@H]2[C@H](O[C@H]3[C@H](O)[C@@H](O)[C@H](NC(=N)N)[C@@H](O)[C@@H]3NC(=N)N)O[C@@H](C)[C@]2(O)CO)O[C@@H](CO)[C@H](O)[C@H]1O` [dihydro-streptomycin] (Biolog plate: PM19, well positions: G5-8), for which the “PosmB-lux reporter fold induction” value is 1.47 ± 0.16. Take `NC(=O)c1cc[n+](CC2=C(C(=O)[O-])N3C(=O)[C@@H](NC(=O)[C@@H](c4ccccc4)S(=O)(=O)O)[C@H]3SC2)cc1` [cefsulodin] (Biolog plate: PM17, well positions: H1-4): the “PosmB-lux reporter fold induction” value worked out at 18.5 ± 17.

Take `[Na+].[O]=[V](=[O])[O-]` [Sodium metavanadate] (Biolog plate: PM14, well positions: F9-12): the “PosmB-lux reporter fold induction” value stood at 3.94 ± 1.2.

As for `[Cl-].[Cs+]` [Cesium chloride] (Biolog plate: PM13, well positions: F1-4), the “PosmB-lux reporter fold induction” value turned out to be 1.41 ± 0.16.
